KCNQ2 block = KCNQ2 (rat) channel inhibition. CHO-K1 KCNQ2, FluxOR thallium flux, 20 min; stronger effect = lower value. B-score at 10 µM. AID 2156. hit rate 1.1% among 310,000. O88943;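 active means fluorescence ratio B-score at most minus 3 library SDs, with starting brightness B-score within 2 library SDs, cut at about -5.5 in these data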
KCNQ2 pot = KCNQ2 (rat) channel potentiation | CHO-K1 KCNQ2, FluxOR thallium flux fluorescence; stronger effect = higher value | B-score at 10 µM | hit rate 0.54% among 310,000;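 active means fluorescence ratio B-score at least 3 SD of library B-scores, with initial fluorescence B-score within 3 of them, cut at about 5.3 in these data; same plate scores as AID 2156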;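 further: B-score of peak minus minimum over baseline fluorescence ratio after K+ and Tl+ stimulus; positive B-score means potentiation of KCNQ2 with more thallium influx and brighter signal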
Kir21 conf inh = confirmation of mouse Kir2.1 potassium channel inhibitors; shares compounds with KCNQ2 pot; Kir2.1-expressing cells, FluxOR thallium flux fluorescence; stronger effect = lower value; Tl flux remaining, % of negative control (stronger effect = lower value), % at 10 µM; hit rate 41% among 2,300; AID 2032;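 active means Primary-screen hit whose thallium flux fell at least 3 control SD below untreated wells in both duplicates, with normal baseline fluorescence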;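 further: 0% = blank wells without stimulus and 100% = stimulated no-compound controls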
HEK293 Tl flux = counter-screen for Kir2.1 inhibitors: effect in parental HEK293 cells; hit rate 19% among 2,300; FluxOR signal as % of negative control (100 = no effect), % at 10 µM; FluxOR thallium flux fluorescence; 0% = unstimulated blank wells; shares compounds with KCNQ2 pot;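 active means dye signal at least 3 control SD above or below untreated wells in both duplicates, raw fluorescence within 3, either direction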;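 further: percent is based on the flux ratio of peak minus minimum fluorescence over baseline F0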
CHO-K1 Tl ctr = counter-screen for KCNQ2 potentiators: effect in parental CHO-K1 cells; shares compounds with KCNQ2 pot; FluxOR thallium flux fluorescence; zero = vehicle mean+3SD, 100% = vehicle-minus-blank window; activity increase over 3SD of controls, % at 10 µM; hit rate 43% among 1,200; AID 2282;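 active means signal rise of at least 3 SD above the untreated control mean, in both duplicate wells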;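 further: counter screen of KCNQ2 potentiator hits so any rise reflects channel-independent effects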
KCNQ1 sel pot = human KCNQ1 counter-target activity of KCNQ2 potentiators. AID 2283. hit rate 28% among 1,200. CHO KCNQ1 stable, FluxOR thallium flux fluorescence; beyond 3SD, as % of vehicle-control signal. shares compounds with KCNQ2 pot. activation over 3SD threshold, % at 10 µM;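 active means fluorescence ratio rise of at least 3 SD of vehicle wells above their mean, in both replicate wells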;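 further: 0% = vehicle mean plus 3 SD and 100% = vehicle minus unstimulated blank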
Target sequence (P51787 whole entry, looked up): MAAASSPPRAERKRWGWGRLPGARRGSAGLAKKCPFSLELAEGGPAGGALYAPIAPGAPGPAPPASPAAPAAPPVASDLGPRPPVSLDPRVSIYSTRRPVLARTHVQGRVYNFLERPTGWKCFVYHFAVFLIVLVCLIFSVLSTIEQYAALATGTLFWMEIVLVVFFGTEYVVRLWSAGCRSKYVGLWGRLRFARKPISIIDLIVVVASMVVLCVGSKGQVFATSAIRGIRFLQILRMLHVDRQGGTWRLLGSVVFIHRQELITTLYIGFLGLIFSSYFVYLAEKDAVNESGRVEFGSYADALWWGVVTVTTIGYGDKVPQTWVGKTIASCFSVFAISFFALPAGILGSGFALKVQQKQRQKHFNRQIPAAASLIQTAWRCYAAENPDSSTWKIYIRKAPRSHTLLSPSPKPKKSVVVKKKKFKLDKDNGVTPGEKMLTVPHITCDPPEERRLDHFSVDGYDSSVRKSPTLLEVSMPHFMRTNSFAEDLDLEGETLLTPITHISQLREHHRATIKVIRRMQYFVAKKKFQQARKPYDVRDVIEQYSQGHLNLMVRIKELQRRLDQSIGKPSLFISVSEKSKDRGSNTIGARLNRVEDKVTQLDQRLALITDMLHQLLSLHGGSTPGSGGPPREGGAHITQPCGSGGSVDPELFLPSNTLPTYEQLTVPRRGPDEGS
KCNQ2 pot conf = confirmation of rat KCNQ2 potassium channel potentiators; potentiation, less the hit threshold, % at 10 µM; shares compounds with KCNQ2 pot; hit rate 68% among 1,200; AID 2287; CHO-KCNQ2 cells, FluxOR thallium flux fluorescence;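 active means fluorescence ratio rising 3 SD or more over the vehicle control mean in both replicates, plus primary screen hit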;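 further: peak minus minimum thallium fluorescence divided by baseline after K/Tl stimulus; 0% = vehicle mean plus 3 SD and 100% = vehicle minus unstimulated blank difference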
Kir2-1 sel = selectivity of KCNQ2 potentiators: effect on mouse Kir2.1; shares compounds with KCNQ2 pot; HEK293 Kir2.1, FluxOR thallium flux fluorescence; activity over 3SD threshold, % at 10 µM; hit rate 2% among 1,200; AID 2345;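 active means fluorescence ratio rise of at least 3 SD above the vehicle-control mean, seen in both replicates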;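 further: 0% = vehicle mean plus 3 SD and 100% = vehicle minus no-stimulus blank window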
KCNQ2 W236L MoA = KCNQ2 potentiators acting on retigabine-insensitive rat KCNQ2 W236L mutant; AID 2558; CHO KCNQ2-W236L, automated patch clamp current; hit rate 10% among 940; current increase over 3SD of negative controls (%), stronger effect = higher value, % at 25 µM; shares compounds with KCNQ2 pot;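 active means current increase at least 3 SD of the untreated controls above them in both duplicate recordings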
Starred values were filed as active, the others as inactive. A selection: hits, their analogues and other compounds. The true share with any hit is near 1.6%.

How did COC(=O)c1nc(NC(=S)NC(=O)c2cccs2)sc1C do in these assays?
KCNQ2 block: inactive; KCNQ2 pot: 5.8*; Kir21 conf inh: inactive; HEK293 Tl flux: 140%*; CHO-K1 Tl ctr: 5.0*; KCNQ1 sel pot: -30; KCNQ2 pot conf: -2; Kir2-1 sel: -37; KCNQ2 W236L MoA: inactive

Results for Nc1nc(Nc2ccccc2)nc2ccccc12 ?
KCNQ2 block: inactive; KCNQ2 pot: 2.8

How did CCOc1ncc(S(=O)(=O)N2CCN(CC)CC2)cc1C(=O)O do in these assays?
KCNQ2 block: inactive

Results for Cc1cccc(C(=O)NNC2=C(C(=O)C(F)(F)F)CCC2)c1O ?
KCNQ2 block: inactive; KCNQ2 pot: 6.6*; Kir21 conf inh: inactive; HEK293 Tl flux: inactive; CHO-K1 Tl ctr: -7; KCNQ1 sel pot: -16; KCNQ2 pot conf: 33*; Kir2-1 sel: -44; KCNQ2 W236L MoA: inactive

Results for CC(=O)N(C1CC(C)C(C#N)(C#N)C1(C#N)C#N)N(C)C (centres undefined) ?
KCNQ2 block: inactive; KCNQ2 pot: 24*; Kir21 conf inh: inactive; HEK293 Tl flux: 63%*

Results for COc1ccc(S(=O)(=O)N2CCC(c3cc(-c4cccc5ccccc45)n[nH]3)CC2)cc1 ?
KCNQ2 block: inactive

How did Cc1ccc(C)c(OCCC(=O)N2CCN(S(=O)(=O)c3cc(C)ccc3C)CC2)c1 do in these assays?
KCNQ2 block: inactive

What do the screens show for `O=C(CSCc1ccccc1Br)NNC(=S)NCc1ccco1`?
KCNQ2 block: inactive

Results for COc1ccccc1C(=O)C1CCCN(C(=O)c2ccco2)C1 (centres undefined) ?
KCNQ2 block: inactive

Results for CC(=O)C1=C(S(=O)(=O)c2ccc(C)cc2)CS(=O)(=O)C1 ?
KCNQ2 block: inactive; KCNQ2 pot: 17*; Kir21 conf inh: inactive; HEK293 Tl flux: 72%*; CHO-K1 Tl ctr: -8; KCNQ1 sel pot: -4; KCNQ2 pot conf: 77*; Kir2-1 sel: -41; KCNQ2 W236L MoA: 76%*

What do the screens show for `Cc1cc(C(=O)OCC(=O)Nc2c(Cl)cccc2C(F)(F)F)c(C)o1`?
KCNQ2 block: inactive; KCNQ2 pot: 0.39

How did COC(=O)c1cn(NC(=O)CCC2CCCC2)c(=O)c2ccccc12 do in these assays?
KCNQ2 block: inactive; KCNQ2 pot: 28*; Kir21 conf inh: inactive; HEK293 Tl flux: inactive; CHO-K1 Tl ctr: 104*; KCNQ1 sel pot: -14; KCNQ2 pot conf: 122*; Kir2-1 sel: -27; KCNQ2 W236L MoA: inactive

Results for COC(=O)c1ccccc1S(=O)(=O)N1CCCC(c2nc3c(nnn3Cc3ccc(C)cc3)c(=O)[nH]2)C1 (centres undefined) ?
KCNQ2 block: inactive

What do the screens show for `CCCN(C(=O)c1ccccc1Cc1ccccc1)C1CCS(=O)(=O)C1` (centres undefined)?
KCNQ2 block: inactive

Results for CC(C)CNS(=O)(=O)c1ccc(CCC(=O)NCCc2ccccc2)cc1 ?
KCNQ2 block: inactive; KCNQ2 pot: 0.85

How did O=C(c1ccco1)N1CCN(C2CC(=O)N(c3ccc(F)c(Cl)c3)C2=O)CC1 (centres undefined) do in these assays?
KCNQ2 block: inactive

How did CCc1ccc(OCCNC(=O)c2ccccc2SCc2ccccc2)cc1 do in these assays?
KCNQ2 block: inactive

How did CC1=C(C(N)=O)C(c2cccs2)n2nc(-c3cccc(Cl)c3)nc2N1 (centres undefined) do in these assays?
KCNQ2 block: inactive; KCNQ2 pot: 5.8*; Kir21 conf inh: inactive; HEK293 Tl flux: inactive; CHO-K1 Tl ctr: 53*; KCNQ1 sel pot: -11; KCNQ2 pot conf: -4; Kir2-1 sel: -38; KCNQ2 W236L MoA: 0.9%*

What do the screens show for `COc1cccc(N2CCN(c3nc(C)cc(=O)[nH]3)CC2)c1`?
KCNQ2 block: inactive; KCNQ2 pot: 0.26

Results for Clc1ccc(CNC2CCN(Cc3ccccc3)CC2)cc1 ?
KCNQ2 block: inactive; Kir21 conf inh: 28%*; HEK293 Tl flux: inactive

How did CN(C)C(CNC(=O)c1ccc(S(=O)(=O)Nc2cccc(C(F)(F)F)c2)cc1)c1ccco1 (centres undefined) do in these assays?
KCNQ2 block: inactive

How did COC(=O)C1=C(C(=O)OC)[C@@H]2N(C)c3ccccc3[C@@]23C[C@@H](CO)N=C3N1 do in these assays?
KCNQ2 block: inactive; KCNQ2 pot: 0.01

What do the screens show for `CCOC(=O)c1c(NC(C)=O)sc2c(OCC(O)CNC(C)(C)C)c(Br)ccc12` (centres undefined)?
KCNQ2 block: inactive; Kir21 conf inh: inactive; HEK293 Tl flux: inactive

How did CC(NC(=O)NC1CCCCC1)c1ccc2c(c1)OCO2 (centres undefined) do in these assays?
KCNQ2 block: inactive; KCNQ2 pot: 21*; Kir21 conf inh: inactive; HEK293 Tl flux: inactive; CHO-K1 Tl ctr: 12*; KCNQ1 sel pot: -24; KCNQ2 pot conf: 62*; Kir2-1 sel: -34; KCNQ2 W236L MoA: inactive

How did CNC[C@@H](Cc1ccccc1)NC[C@@H](CC1CCCCC1)NCCCc1ccccc1 do in these assays?
KCNQ2 block: -6.2*; KCNQ2 pot: -6.2; Kir21 conf inh: inactive; HEK293 Tl flux: inactive

Results for CCOc1ccccc1OCC(=O)NCc1ccco1 ?
KCNQ2 block: inactive

What do the screens show for `Cc1ccccc1CC(=O)NCC1CCCCC1`?
KCNQ2 block: inactive; KCNQ2 pot: 4.2

How did O=C(CC(Nc1ccc(F)cc1)C(=O)OCC(=O)c1cccs1)c1ccccc1 (centres undefined) do in these assays?
KCNQ2 block: inactive

How did COc1ccc(S(=O)(=O)NCC(=O)N(CC2CCCO2)C(C(=O)NC2CCCC2)C(C)C)cc1 (centres undefined) do in these assays?
KCNQ2 block: inactive

What do the screens show for `CCc1ccc(-c2nc(CS(=O)CC(=O)O)c(C)o2)cc1` (centres undefined)?
KCNQ2 block: inactive; KCNQ2 pot: 0.4

What do the screens show for `COC(=O)C1C2CCC(C2)C1C(=O)OCC(=O)c1ccccc1` (centres undefined)?
KCNQ2 block: inactive

How did O=C(CSc1nc2nc(-c3cccs3)cc(C(F)(F)F)c2c(=O)[nH]1)Nc1ccc(F)c(F)c1 do in these assays?
KCNQ2 block: inactive; KCNQ2 pot: 1.3

Results for COc1ccccc1N1CCN(C(=O)CSc2ncnc3scc(-c4ccccc4)c23)CC1 ?
KCNQ2 block: inactive

Results for CN(C)CC(=O)Nc1cc(C(F)(F)F)ccc1Cl ?
KCNQ2 block: inactive; KCNQ2 pot: 0.07

Screening data (PubChem BioAssay)
